From PubChem BioAssay AID1159580 (chemical genetic matrix, 2015)
The whole screen tested about 5,500 compounds, of which about 2,000 (36%) were called active. Not shown: some 18% with an inconclusive outcome. Cut-off read from the data, not from the text of the source: active = normalized growth mostly below about 0.91 (no sharp cut-off); inconclusive = no clear call, values can overlap the other calls; inactive = mostly above about 0.92. Some of the results follow.

Test: chemical genetic growth profiling, strain panel (AID 1159580);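 note: tested at 20 µM; growth read once vehicle control cultures reached saturation at 30 °C; 1 = growth at the plate median or of vehicle wells; lower values mean less growth of the strain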
Details: growth OD

Measured: normalized growth

c1ccc2c(CC3=NCCN3)cccc2c1
inactive: S. cerevisiae deletion strains, locus YJR075W, strain HOC1, hits give low values 1 | S. cerevisiae deletion strains, locus YKL009W, strain mrt4, hits give low values 1.01 | S. cerevisiae deletion strains, locus YKL068W, hits give low values 1.01 | S. cerevisiae deletion strains, locus YKL085W, strain MDH1 (second series), hits give low values 1.02 | S. cerevisiae deletion strains, locus YKL085W, strain MDH1, hits give low values 1.02 | S. cerevisiae deletion strains, locus YKL160W, strain elf1, hits give low values 0.984 | S. cerevisiae deletion strains, locus YKL190W, strain CNB1, hits give low values 1 | S. cerevisiae deletion strains, locus YKR001C, strain vps1, hits give low values 1.01 | S. cerevisiae deletion strains, locus YKR026C, strain gcn3, hits give low values 0.984 | S. cerevisiae deletion strains, locus YKR091W, strain srl3, hits give low values 0.98 | S. cerevisiae deletion strains, locus YLL001W, strain dnm1, hits give low values 0.986 | S. cerevisiae deletion strains, locus YLL026W, hits give low values 0.997 | S. cerevisiae deletion strains, locus YLL041C, strain sdh2, hits give low values 0.972 | S. cerevisiae deletion strains, locus YLR027C, strain aat2, hits give low values 0.973 | S. cerevisiae deletion strains, locus YLR039C, strain RIC1, hits give low values 1.04 | S. cerevisiae deletion strains, locus YLR058C, strain SHM2, hits give low values 1.01 | S. cerevisiae deletion strains, locus YLR102C, strain apc9, hits give low values 1.02 | S. cerevisiae deletion strains, locus YLR113W, strain HOG1, hits give low values 0.991 | S. cerevisiae deletion strains, locus YLR221C, strain rsa3, hits give low values 0.995 | S. cerevisiae deletion strains, locus YLR258W, strain gsy2, hits give low values 0.991 | S. cerevisiae deletion strains, locus YLR262C, strain YPT6 (second series), hits give low values 0.97 | S. cerevisiae deletion strains, locus YLR262C, strain YPT6, hits give low values 1.03 | S. cerevisiae deletion strains, locus YLR268W, strain sec22, hits give low values 1.02 | S. cerevisiae deletion strains, locus YLR320W, strain mms22, hits give low values 0.979 | S. cerevisiae deletion strains, locus YLR330W, strain CHS5, hits give low values 1.01 | S. cerevisiae deletion strains, locus YLR342W, strain FKS1 (second series), hits give low values 1.03 | S. cerevisiae deletion strains, locus YLR342W, strain FKS1, hits give low values 0.971 | S. cerevisiae deletion strains, locus YLR357W, strain rsc2, hits give low values 0.942 | S. cerevisiae deletion strains, locus YLR370C, strain arc18, hits give low values 0.978 | S. cerevisiae deletion strains, locus YLR371W, strain rom2, hits give low values 1.04 | S. cerevisiae deletion strains, locus YLR384C, strain iki3, hits give low values 0.962 | S. cerevisiae deletion strains, locus YLR418C, strain cdc73, hits give low values 1.02 | S. cerevisiae deletion strains, locus YML016C, strain PPZ1, hits give low values 1.01 | S. cerevisiae deletion strains, locus YML032C, strain rad52, hits give low values 1.03 | S. cerevisiae deletion strains, locus YML120C, strain ndi1, hits give low values 0.977 | S. cerevisiae deletion strains, locus YML124C, strain tub3, hits give low values 1.02 | S. cerevisiae deletion strains, locus YMR058W, strain fet3, hits give low values 0.976 | S. cerevisiae deletion strains, locus YMR078C, strain ctf18, hits give low values 1.02 | S. cerevisiae deletion strains, locus YMR125W, strain sto1, hits give low values 0.938 | S. cerevisiae deletion strains, locus YMR129W, hits give low values 0.96 | S. cerevisiae deletion strains, locus YMR205C, strain PFK2, hits give low values 0.987 | S. cerevisiae deletion strains, locus YMR223W, strain ubp8, hits give low values 1.01 | S. cerevisiae deletion strains, locus YMR231W, strain pep5, hits give low values 0.981 | S. cerevisiae deletion strains, locus YMR263W, strain SAP30, hits give low values 1 | S. cerevisiae deletion strains, locus YMR307W, strain GAS1, hits give low values 1.01 | S. cerevisiae deletion strains, locus YNL067W, strain RPL9B, hits give low values 1 | S. cerevisiae deletion strains, locus YNL071W, strain lat1, hits give low values 0.961 | S. cerevisiae deletion strains, locus YNL128W, strain TEP1, hits give low values 1.01 | S. cerevisiae deletion strains, locus YNL153C, strain GIM3, hits give low values 1 | S. cerevisiae deletion strains, locus YNL183C, strain NPR1, hits give low values 0.957 | S. cerevisiae deletion strains, locus YNL209W, strain ssb2, hits give low values 0.968 | S. cerevisiae deletion strains, locus YNL233W, strain BNI4, hits give low values 1.01 | S. cerevisiae deletion strains, locus YNL248C, strain rpa49, hits give low values 0.963 | S. cerevisiae deletion strains, locus YNL250W, strain rad50, hits give low values 1.02 | S. cerevisiae deletion strains, locus YNL271C, strain bni1, hits give low values 1.02 | S. cerevisiae deletion strains, locus YNL298W, strain CLA4, hits give low values 1.01 | S. cerevisiae deletion strains, locus YNL307C, strain MCK1, hits give low values 1.03 | S. cerevisiae deletion strains, locus YNL322C, strain KRE1 (second series), hits give low values 0.958 | S. cerevisiae deletion strains, locus YNL322C, strain KRE1, hits give low values 1 | S. cerevisiae deletion strains, locus YNR049C, strain mso1, hits give low values 0.982 | S. cerevisiae deletion strains, locus YNR052C, strain pop2, hits give low values 1.02 | S. cerevisiae deletion strains, locus YOL006C, strain TOP1, hits give low values 1.03 | S. cerevisiae deletion strains, locus YOL012C, strain htz1 0.662 | S. cerevisiae deletion strains, locus YOL147C, strain pex11, hits give low values 1.02 | S. cerevisiae deletion strains, locus YOR001W, strain rrp6, hits give low values 0.934 | S. cerevisiae deletion strains, locus YOR061W, strain CKA2, hits give low values 1.01 | S. cerevisiae deletion strains, locus YOR069W, strain VPS5, hits give low values 1 | S. cerevisiae deletion strains, locus YOR070C, strain gyp1, hits give low values 1.01 | S. cerevisiae deletion strains, locus YOR080W, strain dia2, hits give low values 0.965 | S. cerevisiae deletion strains, locus YOR083W, strain WHI5, hits give low values 0.994 | S. cerevisiae deletion strains, locus YOR106W, strain vam3, hits give low values 0.97 | S. cerevisiae deletion strains, locus YOR136W, strain idh2, hits give low values 1.02 | S. cerevisiae deletion strains, locus YOR144C, strain elg1, hits give low values 1.02 | S. cerevisiae deletion strains, locus YOR184W, strain ser1, hits give low values 1.02 | S. cerevisiae deletion strains, locus YOR231W, strain MKK1, hits give low values 1.02 | S. cerevisiae deletion strains, locus YOR265W, strain rbl2, hits give low values 0.987 | S. cerevisiae deletion strains, locus YOR270C, strain vph1, hits give low values 0.914 | S. cerevisiae deletion strains, locus YOR290C, strain snf2, hits give low values 0.984 | S. cerevisiae deletion strains, locus YOR316C, strain cot1, hits give low values 1.03 | S. cerevisiae deletion strains, locus YPL051W, strain arl3, hits give low values 0.988 | S. cerevisiae deletion strains, locus YPL055C, strain LGE1, hits give low values 1.02 | S. cerevisiae deletion strains, locus YPL078C, strain atp4, hits give low values 0.981 | S. cerevisiae deletion strains, locus YPL106C, strain sse1, hits give low values 0.968 | S. cerevisiae deletion strains, locus YPL240C, strain hsp82, hits give low values 0.997 | S. cerevisiae deletion strains, locus YPL241C, strain CIN2, hits give low values 1 | S. cerevisiae deletion strains, locus YPL256C, strain CLN2, hits give low values 0.987 | S. cerevisiae deletion strains, locus YPR119W, strain clb2, hits give low values 1.02 | S. cerevisiae deletion strains, locus YPR141C, strain kar3, hits give low values 1.03 | S. cerevisiae deletion strains, locus YPR163C, strain tif3, hits give low values 1.02 | S. cerevisiae deletion strains, locus YPR167C, strain met16, hits give low values 1.02 | S. cerevisiae deletion strains, strain wtn01, hits give low values 1.02 | S. cerevisiae strains, strain wild type, hits give low values 1
